In PubChem BioAssay (Tox21):
“And” between values parts separate entries of the source, which are not always exact repeats. Identical values can stand only once. Inconclusive results are not listed. Entries that show only a call come without a potency. A structure can be active in one record and inactive in another. The source made the active and inactive calls. Calls come from the whole dose curve.

Tests used:
[1] = molecular target: Acetylcholinesterase (Homo sapiens) (UniProt P22303); experiment: Acetylcholinesterase (AChE) small molecule antagonists: colormetric cell-based qHTS assay (AID 1347395); note: nearly all actives have a fitted effect of over 30% in size; note: potency is the fitted concentration of half-maximal effect
Procedure, shortened: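 Endogenous AChE of human neuroblastoma SH-SY5Y cells was measured with an Ellman-type DTNB/acetylthiocholine mix. Compound pretreatment lasted 30 min at 37 C; substrate reaction ran 90 min at 37 C.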

[2] = molecular target: Acetylcholinesterase (Homo sapiens) (UniProt P22303); experiment: Acetylcholinesterase (AChE) small molecule antagonists: enzyme-based qHTS assay (AID 1347397); details: Potency: AChE enzyme activity inhibition; outcome: AChE enzyme activity inhibition; note: nearly all actives have a fitted effect of over 55% in size
Procedure, shortened: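 First, recombinant human AChE (50 mU/mL as dispensed) received test compound or DMSO. Second, plates stood 30 min at room temperature. Third, DTNB and acetylthiocholine were added, followed by 10 min at room temperature and colorimetric detection.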

[3] = molecular target: Acetylcholinesterase (Homo sapiens) (UniProt P22303); experiment: Acetylcholinesterase (AChE) small molecule antagonists: fluorescence cell-based qHTS assay (AID 1347398); details: Potency: AChE activity; outcome: AChE activity; note: nearly all actives have a fitted effect of over 50% in size; note: potency is the fitted concentration of half-maximal effect
Procedure, shortened: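 Homogeneous quantitative HTS format. SH-SY5Y cells seeded at 2,000 per well settle overnight at 37 C. Compound pretreatment runs 30 min (37 C, 5% CO2); substrate/probe mix then reacts 40 min at RT before reading 490/520 nm.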

[4] = molecular target: Acetylcholinesterase (Homo sapiens) (UniProt P22303); experiment: Acetylcholinesterase (AChE) small molecule antagonists: enzyme-based qHTS assay with human liver microsomes (AID 1347399); details: Potency: qHTS inhibition; outcome: qHTS inhibition; note: nearly all actives have a fitted effect of over 60% in size
Procedure, shortened: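 Recombinant human AChE (50 mU/mL in the enzyme mix) and human liver microsomes (0.25 mg/mL final) were preincubated with compound and NADPH (0.25 mg/mL final) for 30 min at 37 C. Acetylthiocholine/DTNB was then added; thiocholine was read colorimetrically after 10 min at room temperature.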

Chain of Acetylcholinesterase (Homo sapiens) (P22303 whole entry, looked up): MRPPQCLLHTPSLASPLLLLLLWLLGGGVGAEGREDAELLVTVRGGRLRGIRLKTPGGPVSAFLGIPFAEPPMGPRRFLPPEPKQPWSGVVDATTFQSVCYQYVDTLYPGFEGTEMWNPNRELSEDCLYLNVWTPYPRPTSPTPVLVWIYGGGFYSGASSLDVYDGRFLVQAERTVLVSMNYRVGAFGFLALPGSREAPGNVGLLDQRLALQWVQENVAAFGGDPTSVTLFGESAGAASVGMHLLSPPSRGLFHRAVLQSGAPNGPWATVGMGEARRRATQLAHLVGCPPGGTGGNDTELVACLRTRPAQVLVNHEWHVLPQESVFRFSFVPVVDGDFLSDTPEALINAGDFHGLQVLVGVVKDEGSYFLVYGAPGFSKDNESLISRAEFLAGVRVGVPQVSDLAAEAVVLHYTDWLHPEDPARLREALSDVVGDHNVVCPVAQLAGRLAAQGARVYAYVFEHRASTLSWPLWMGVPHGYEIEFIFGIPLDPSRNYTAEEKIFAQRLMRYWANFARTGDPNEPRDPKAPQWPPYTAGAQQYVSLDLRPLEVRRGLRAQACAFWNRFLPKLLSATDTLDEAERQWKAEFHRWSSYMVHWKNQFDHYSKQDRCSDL

SMILES	Potency [1]	Potency [2]	Potency [3]	Potency [4]	outcome [1]	outcome [2]	outcome [3]	outcome [4]
ClCCl	inactive	inactive	inactive	inactive				
COCCOCCOCCO	inactive	inactive	inactive	inactive				
CC(C)OC(=O)CCC(=O)OC(C)C	inactive	inactive	inactive	inactive				
CCO[Si](CCCNC(N)=O)(OCC)OCC	inactive	inactive	inactive	inactive				
CCN(CC)CCNC(=O)c1cc(S(C)(=O)=O)ccc1OC	inactive	inactive	inactive	inactive				
OC[C@@H](O)[C@@H](O)[C@H](O)[C@@H](O)CO	inactive	inactive	inactive	inactive				
O=C1OC(=O)c2ccc3c4c(ccc1c24)C(=O)OC3=O	inactive	inactive	inactive	inactive				
CCCCCCCCCCCCOCC1CO1 (stereo not given)	inactive	inactive	inactive	inactive				
c1c[nH]cn1	inactive	inactive	inactive	inactive				
C[C@H](CCC(=O)O)[C@H]1CC[C@H]2[C@@H]3CC[C@@H]4C[C@H](O)CC[C@]4(C)[C@H]3C[C@H](O)[C@]12C	inactive	inactive	inactive	inactive				
O=[N+]([O-])c1ccc(/C=N\O)o1	inactive	inactive	inactive	inactive				
C=CC(=O)OCCC(=O)O	82.3 µM (active) and inactive	inactive	inactive	inactive				
O=C(Nc1ccc2c(c1)Cc1ccccc1-2)C(F)(F)F	inactive	inactive	inactive	inactive				
Cc1ccc(N=Nc2c(O)c(C(=O)O)cc3ccccc23)c(S(=O)(=O)O)c1	inactive	inactive	inactive	inactive				
CCCCS(=O)(=O)N[C@@H](Cc1ccc(OCCCCC2CCNCC2)cc1)C(=O)O	inactive	inactive	inactive	inactive				
CC(C)c1ccc(C(=O)N=C(N)N)cc1S(C)(=O)=O					inactive	inactive	inactive	inactive
O=c1cccc[nH]1	inactive	inactive	inactive	inactive				
C1CN(CCOCCN2CCOCC2)CCO1	inactive	inactive	inactive	inactive				
c1ccc2c(c1)Oc1ccccc1S2	inactive	inactive	inactive	inactive				
N#CCC(=O)NN	inactive	inactive	inactive	inactive				

SMILES	Potency [1]	Potency [2]	Potency [3]	Potency [4]	outcome [1]	outcome [2]	outcome [3]	outcome [4]
OCC(CO)(CO)CO	inactive	inactive	inactive	inactive				
COc1ccc(CCN(C)CCCN2CCc3cc(OC)c(OC)cc3CC2=O)cc1OC	inactive	inactive	inactive	inactive				
O=C(Nc1cccc(C(F)(F)F)c1)c1cc(Br)cc(Br)c1O	inactive	inactive	inactive	inactive				
O=C(Nc1ccc(Cl)cc1)Nc1ccc(Cl)c(Cl)c1	inactive	inactive	inactive	inactive				
Cc1oc(-c2ccccc2)nc1CCC(=O)c1ccc(CC2SC(=O)NC2=O)cc1 (stereo not given)	inactive	inactive	inactive	inactive				
C#C[C@]1(O)CC[C@H]2[C@@H]3CCC4=Cc5oncc5C[C@]4(C)[C@H]3CC[C@@]21C	inactive	inactive	inactive	inactive				
CC(=O)c1ccc(O)c(C(N)=O)c1	inactive	inactive	inactive	inactive				
OC[C@H]1O[C@@H]2O[C@H]3[C@H](O)[C@@H](O)[C@@H](O[C@H]4[C@H](O)[C@@H](O)[C@@H](O[C@H]5[C@H](O)[C@@H](O)[C@@H](O[C@H]6[C@H](O)[C@@H](O)[C@@H](O[C@H]7[C@H](O)[C@@H](O)[C@@H](O[C@H]8[C@H](O)[C@@H](O)[C@@H](O[C@H]1[C@H](O)[C@H]2O)O[C@@H]8CO)O[C@@H]7CO)O[C@@H]6CO)O[C@@H]5CO)O[C@@H]4CO)O[C@@H]3CO	inactive	inactive	inactive	inactive				
CCC(C)(C)C(=O)O[C@H]1C[C@@H](C)C=C2C=C[C@H](C)[C@H](CC[C@@H]3C[C@@H](O)CC(=O)O3)[C@H]21	inactive	inactive	inactive	inactive				
CCCCOCCOCCSC#N	inactive	inactive	inactive	inactive				
O=CNNC=O	inactive	inactive	inactive	inactive				
O=c1[nH]cnc2[nH]ncc12	inactive	inactive	inactive	inactive				
CC1(C)CC(O)CC(C)(C)N1	inactive	inactive	inactive	inactive				
COc1ccc(NC(C)=O)cc1N	inactive	inactive	inactive	inactive				
CCN(CC)C(=O)c1cccc(C)c1	inactive	inactive	inactive	inactive				
CCOC(=O)NNc1nncc2ccccc12	inactive	inactive	inactive	inactive				
CCn1nc(C)c2c1C(=O)NCC(c1ccc(O)cc1)=N2	inactive	inactive	inactive	inactive				
CCN1CCC[C@H]1CNC(=O)c1c(O)c(Cl)cc(Cl)c1OC	inactive	inactive	inactive	inactive				
O=[N+]([O-])c1ccc(Oc2ccc([N+](=O)[O-])cc2)cc1	inactive	inactive	inactive	inactive				
CC(=O)c1ccccn1	inactive	inactive	inactive	inactive				

SMILES	Potency [1]	Potency [2]	Potency [3]	Potency [4]	outcome [1]	outcome [2]	outcome [3]	outcome [4]
CC(CCO)CCCC(C)(C)O (stereo not given)	inactive	inactive	inactive	inactive				
CCCC(=O)O[C@]1(C(=O)CO)CC[C@H]2[C@@H]3CCC4=CC(=O)CC[C@]4(C)[C@H]3[C@@H](O)C[C@@]21C	inactive	inactive	inactive	inactive				
CC1(C)OC[C@@H](COC(=O)CCc2ccc(OC[C@@H](O)CNCCNC(=O)N3CCOCC3)cc2)O1	inactive	inactive	inactive	inactive				
NC(=O)Cn1c(=O)cc(CCN2CCN(c3nccc4sccc34)CC2)c2ccc(F)cc21	35.6 µM (active)	inactive	35.6 µM (active)	inactive				
CCCCCCCCCOS(=O)(=O)O	inactive	inactive	inactive	inactive				
CCCCCCCC(=O)OCC(O)CO (stereo not given)	inactive	inactive	inactive	inactive				
COCCOCCOCCOCCOCCO	inactive	inactive	inactive	inactive				
c1ccc(COCc2ccccc2)cc1	inactive	inactive	inactive	inactive				
Nc1nc2ncc(CNc3ccc(C(=O)N[C@@H](CCC(=O)O)C(=O)O)cc3)nc2c(=O)[nH]1	inactive	inactive	inactive	inactive				
Clc1nc2ccccc2s1	inactive	inactive	inactive	inactive				
O=C(O)CCCCCC(=O)O	inactive	inactive	inactive	inactive				
NC(=O)N[C@@H](CCC(=O)O)C(=O)O	inactive	inactive	inactive	inactive				
COc1ccc(Nc2ccc(OC)cc2)cc1	inactive	inactive	inactive	inactive				
CC(C)=CC(C)(C)C	inactive	inactive	inactive	inactive				
Cc1ccc(C(=O)Oc2ccc(C(O)CNC(C)(C)C)cc2OC(=O)c2ccc(C)cc2)cc1 (stereo not given)	inactive	inactive	inactive	inactive				
CCCCCCCCCCCCCCCCC	inactive	inactive	inactive	inactive				
c1cc[nH]c1	inactive	inactive	inactive	inactive				
COc1ccc(-c2cc(C(F)F)nn2-c2ccc(S(N)(=O)=O)cc2)cc1F	inactive	inactive	inactive	inactive				
NC(N)=NC(=O)c1nc(Cl)c(N)nc1N	35.8 µM (active) and 32.9 µM (active) and 27.5 µM (active)	inactive	12.7 µM (active) and 32.9 µM (active)	inactive				
C=CCCCCCC	inactive	inactive	inactive	inactive				
